Screens deposited in PubChem BioAssay by SRMLSC.
Spn DPM-DC inh: S. pneumoniae DPM-DC inhibitors, primary screen, biochemical, PK/LDH-coupled NADH fluorescence | diphosphomevalonate decarboxylase (Streptococcus pneumoniae D39) | actives 0.49% (n = 65,000) | purified DPM-DC | calls only at 10 µM;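 active means the 320 compounds with the highest percent inhibition in the single-dose primary screen, excluding strongly autofluorescent ones, cut at about 32% in these data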;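 further: kinetic rate of NADH fluorescence loss reporting ADP formed by the decarboxylase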
A340 absorber: compound light absorbance at 340 nm, profiling panel, artefact control, biochemical, MLSMR library, data from PS, PMK, MK assays; AID 708, 2007; compound absorbance at 340 nm, fold over control; 65,000 tested, under 10 active; fold change at 10 µM;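 active means at 10 µM dose, initial 340 nm absorbance at least 2 fold that of control wells; inactive means change under 2 fold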;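 further: initial absorbance extrapolated from kinetic A340 decline of NADH oxidation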
Spn PMK inh: S. pneumoniae PMK inhibitors, primary screen, biochemical, mevalonate pathway, pilot trial included; AID 539, 2006; inhibition, % at 10 µM; actives 0.49% (n = 65,000); phosphomevalonate kinase (Streptococcus pneumoniae D39); purified PMK, PK/LDH-coupled NADH absorbance 340 nm;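 active means top-ranked compounds by inhibition in the single 10 µM screen, taking a fixed number of the strongest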
NADH enzymes: inhibitors of PK/LDH coupling enzymes, profiling panel, artefact control, biochemical, MLSMR library; coupled PK/LDH NADH assays, four targets; IC50, µM (highest dose often 10 µM); actives 0.02% (n = 65,000);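 active means single-dose screening hits from any of four coupled enzyme assays that gave an IC50 when retested across doses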;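 further: the DPM-DC format reads NADH fluorescence rather than 340 nm absorbance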
Spn MK inh: S. pneumoniae MK inhibitors, primary screen, biochemical, PK/LDH-coupled NADH absorbance; actives 0.48% (n = 65,000); inhibition, % at 10 µM; purified MK, PK/LDH-coupled NADH absorbance 340 nm;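 active means ranked among the strongest by inhibition in the single 10 µM screen, a fixed top-ranked set picked for dose follow-up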
Autofluor 339: intrinsic fluorescence of library compounds, ex339/em460 – biochemical, MLSMR library, data from DPM-DC assay, artefact control, profiling panel. compound autofluorescence, ex339/em460 nm, NADH buffer; hits give high values; 1 = no-compound wells, NADH background. fluorescence fold increase at 10 µM. actives 5.5% (n = 65,000);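 active means at 10 µM, mean starting fluorescence two-fold or more over control wells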;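 further: signal is the first read of a kinetic run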
Of the large screens only hits and unclear results are named; the others gave an inactive call. A selection: hits, their analogues and other compounds. The true share with any hit is near 6.8%.

Clc1ccc2nc3ccccn3c2c1	Autofluor 339 2.2 (not shown: Spn DPM-DC inh)
Cc1ccc(NC(=O)COC(=O)C2CC2C)c(S(=O)(=O)N2CCCCC2)c1 (centres undefined)	none
COc1cc(C(=O)O)cc(Br)c1OC1CCCC1	none
CCCCC(CC)CNC(=O)c1cccs1 (centres undefined)	none
CCCCNC(=O)c1cc2c(=O)n3cccc(C)c3nc2n(Cc2ccccc2)c1=N	Autofluor 339 4 (not shown: Spn DPM-DC inh)
O=C(Nc1cccc(C(F)(F)F)c1)C1CCCN1S(=O)(=O)c1cccc2cccnc12 (centres undefined)	none
CCOC(=O)N1CCN(C(=O)c2cn(CC)c3cc(N4CCN(C)CC4)c(F)cc3c2=O)CC1	Spn DPM-DC inh active
Cn1c2c(c(=O)n(C)c1=O)C(c1ccccc1OC(F)F)C1=C(CCCC1=O)N2 (centres undefined)	Autofluor 339 4
Cc1cc(N2CCOCC2)nc2ccc(NC(=O)CCC(=O)N3CCCC(C)C3)cc12 (centres undefined)	Autofluor 339 4.8 (not shown: Spn DPM-DC inh)
c1ccc(-n2nnnc2SCc2cn3cccnc3n2)cc1	Autofluor 339 5.01 (not shown: Spn DPM-DC inh)
Cc1c(C(=O)N2CCCc3ccccc32)oc2ccc(S(=O)(=O)N3CCOCC3)cc12	none
CCCn1c(NC(=O)c2cccc(S(=O)(=O)N3CCCC3)c2)nc2ccccc21	none
NC(=O)CCN(Cc1ccccc1)S(=O)(=O)c1ccccc1	Spn PMK inh 28.0
CSc1ccc2[nH]c(=O)cc(C)c2c1	Autofluor 339 3.8 (not shown: Spn DPM-DC inh)
Cc1cccn2c(=O)c3cc(C(=O)NCc4ccco4)c(=N)n(CCc4ccccc4)c3nc12	Autofluor 339 3.8 (not shown: Spn DPM-DC inh)
CCc1c(C)c(C#N)c2nc3ccccc3n2c1-n1nc(C)cc1C	none
CC1CCc2cc(F)ccc2N1C(=O)CSc1nnc(-c2cccs2)n1C (centres undefined)	none
Cc1ccc(C(=O)c2cc3c(cc2N)OCCO3)cc1	Spn PMK inh 27
C=CCOC(=O)C1=C(C)NC(=O)NC1c1ccc(OC(=O)c2ccco2)c(OC)c1 (centres undefined)	none
O=C(CC1CCCC1)OCn1nnc2ccccc2c1=O	none
CCN(CC)C(=O)C1CCCN(Cc2ccc(OC)c(C)c2)C1 (centres undefined)	Spn MK inh 51.0
CCc1ccc2[nH]c(=O)c(CN(Cc3ccccc3)Cc3nnnn3Cc3ccco3)cc2c1	none
COc1ccc2[nH]c(=O)c(CN(Cc3nnnn3Cc3ccc(F)cc3)CC3CCCO3)cc2c1 (centres undefined)	Autofluor 339 2
O=C(CSc1nnc(-c2ccccn2)n1Cc1ccccc1)N1CCCC1	none
CCOc1ccccc1N1CCN(CC(O)COc2ccc3c(C)cc(=O)oc3c2)CC1 (centres undefined)	none
COc1ccc(-c2nc(CSCC(=O)N3CCN(C(=O)c4ccco4)CC3)c(C)o2)cc1OC	none
CCCC(=O)N1CCN(c2ccc(NC(=O)c3cc4ccccc4o3)cc2)CC1	none
Cc1cccn2c(=O)c3cc(C(=O)Nc4ccc(N(C)C)cc4)n(C)c3nc12	none
COc1ccc2oc(=O)c(C(=O)NCC3CCCO3)cc2c1 (centres undefined)	Autofluor 339 5.1 (not shown: Spn DPM-DC inh)
CCCN1C(=O)C(O)(C2CC(=O)CC(C)(C)O2)c2ccccc21 (centres undefined)	none
Cc1cc(C)nc(SCCn2c(N3CCCCC3)nc3c2c(=O)n(C)c(=O)n3C)n1	none
CCN(CC)S(=O)(=O)c1ccc(C(=O)OCC(=O)N2CCN(C(=O)c3ccco3)CC2)cc1	Spn MK inh 48.0
O=C1CN(C(=O)COC(=O)C2=COCCO2)c2ccccc2N1	Spn MK inh 56
CC(C)Cn1nc(NS(=O)(=O)c2ccccc2)c2cc3ccccc3nc21	none
CCCS(=O)(=O)n1nc(-c2ccc(Br)cc2)cc1N	none
N#Cc1cc2cc3c(cc2nc1N1CCOCC1)OCO3	Autofluor 339 3.76 (not shown: Spn DPM-DC inh)
O=C(CSCc1ccccc1)N1CCN(c2ccc(F)cc2)CC1	none
Cn1c(N)c(C(=O)COC(=O)Cn2cc(C(F)(F)F)ccc2=O)c(=O)n(C)c1=O	none
CC(C)CC(=O)N1CCN(Cc2cccc(F)c2)CC1	Spn MK inh 59
CCOC(=O)Cc1c(C)nc2c(-c3ccccc3)c[nH]n2c1=O	Autofluor 339 2.2 (not shown: Spn DPM-DC inh)
O=C(CSc1ncn[nH]1)NCCCc1ccccc1	none
CN(C)CCCNc1oc(-c2ccc(Cl)cc2)nc1C#N	Autofluor 339 4.8 (not shown: Spn DPM-DC inh)
O=C(NCc1ccco1)C1CCN(c2ccc(N3CCOCC3)nn2)CC1	Autofluor 339 2.5 (not shown: Spn DPM-DC inh)
O=C(CC1Oc2ccccc2NC1=O)NCCCN1CCN(C2CCCCC2)CC1 (centres undefined)	none
Cc1cc(N2C(=O)C3C4c5ccccc5C(c5ccccc54)C3C2=O)no1 (centres undefined)	none
O=C1c2ccccc2NC(c2cnc3ccccc3n2)N1O (centres undefined)	none
COCC(=O)Nc1c(C(=O)Nc2cccc(OC)c2)oc2ccccc12	none
CC(=O)c1ccccc1Oc1nc(CN2CCOCC2)nc2scc(-c3cccs3)c12	none
COc1ccc2[nH]c(=O)c(CN(Cc3nnnn3Cc3ccccc3)CC3CCCO3)cc2c1 (centres undefined)	Autofluor 339 2.1
CCOc1ccc2[nH]c(=O)c(C(c3nnnn3Cc3ccco3)N3CCCC(C)C3)cc2c1 (centres undefined)	Autofluor 339 2.17
COC(=O)c1ccc(C(=O)OC)c(N)c1	Autofluor 339 4 (not shown: Spn DPM-DC inh)
CCCCOc1ccc(CN2CCC(O)CC2)cc1	Spn MK inh 41
CCSc1nc2n(n1)C(c1cccc(F)c1)C1=C(CCCC1=O)N2 (centres undefined)	Autofluor 339 2.6
c1ccc2sc(SCc3ccc(-c4nnco4)cc3)nc2c1	Spn PMK inh 30.0
CCn1nc(NC(=O)c2ccccn2)c2cc3cccc(C)c3nc21	Autofluor 339 3.4 (not shown: Spn DPM-DC inh)
c1ccc(-n2nnnc2SCc2cn3ccccc3n2)cc1	none
CCOc1ccc(C2C=C(c3ccccc3)Nc3ncnn32)cc1 (centres undefined)	Autofluor 339 2.4 (not shown: Spn DPM-DC inh)
COc1ccccc1-c1nnc(Nc2nc3c(OC)cccc3s2)o1	none
Cc1noc(C)c1COC(=O)c1ccc(-c2nc3ccccc3s2)s1	Autofluor 339 3.96
O=C(c1cc2ccccc2o1)N1CCN=C1SCc1cccnc1	none
Cc1c(-c2cccs2)[n+](=O)c2c(n1[O-])CCCCC2	none
CCOC(=O)c1cnn(-c2cc(C)nc3c(-c4ccccc4)cnn23)c1N	none
CS(=O)(=O)N(CC(=O)NCc1ccc2c(c1)OCO2)Cc1ccccc1	none
C=CCn1c(=O)c(C#N)cc2c(=O)n3ccccc3nc21	Autofluor 339 4.8 (not shown: Spn DPM-DC inh)
CCOC(=O)c1nn(-c2ccc3c(c2)CCN3C(C)=O)cc1O	Autofluor 339 2.2 (not shown: Spn DPM-DC inh)
CC1=CC(c2ccccc2)n2nc(NS(=O)(=O)c3ccc(C)cc3)nc2N1 (centres undefined)	Autofluor 339 2.2 (not shown: Spn DPM-DC inh)
CC(/C=N/n1cnnc1)=C\c1ccco1	Spn DPM-DC inh active, NADH enzymes 3441µM
